Hits are enriched below; roughly 1.3% of the tested compounds scored in any of these assays.
PfHsp40 rescue: rescue of PfHsp40-mediated yeast toxicity; S. cerevisiae expressing PfHsp40, growth rescue, ATP luminescence; growth rescue, % at 12.5 µM; hit rate 0.68% among 340,000; AID 504582; in the data active = growth rescue above about 28%, passing the limit was not always enough;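 also: yeast W303a lacking pdr1 and pdr3 grown in galactose medium; growth measured after three days at 30 °C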
Mtb hypoxia rep: reduces hypoxia-regulated biosensor signal in M. tuberculosis; M. tuberculosis hypoxia-regulated fluorescent reporter, fluorescence; fluorescence inhibition, % (concentration not given with the values); hit rate 0.1% among 300,000; AID 1159583; in the data active = fluorescence inhibition mostly above about 23%, no sharp cut-off; inactive = mostly below about 17%
TcdB inh: blocks C. difficile toxin B glycohydrolase activity. P18177. TcdB glycohydrolase enzymatic assay, plate reader. inhibition, % at 9.99 µM. hit rate 0.24% among 350,000. AID 652162; in the data active = inhibition above about 10%
MazEF act: MazEF (E. coli) toxin RNase activation. P0AE70. FAM/BHQ RNA-DNA oligo cleavage fluorescence, 5 h. activation, % at 20 µM. hit rate 0.32% among 350,000. AID 504720; in the data active = activation above about 50%
Target sequence (P0AE70 whole entry, looked up): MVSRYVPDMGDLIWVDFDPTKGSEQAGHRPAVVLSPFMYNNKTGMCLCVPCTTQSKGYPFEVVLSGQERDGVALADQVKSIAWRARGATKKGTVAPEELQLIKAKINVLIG
ugtP null kill: growth inhibition of S. aureus ugtP deletion strain. growth inhibition, % (test concentration not listed). hit rate 0.54% among 330,000. AID 1259309. S. aureus RN4220 ugtP deletion, OD600 growth, 16 h; in the data active = growth inhibition above about 68%;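 also: plate controls were untreated wells for no effect and antibiotic for full effect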
Sa RN4220 lethal: S. aureus RN4220 growth inhibition | OD600, 16 h | inhibition, % (no concentration beside the values) | hit rate 0.33% among 330,000; in the data active = inhibition above about 85%;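 also: plate controls were untreated cells for no effect and reference antibiotic for full effect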
The depositor's hits bear a star; · = no result given.

SMILES	PfHsp40 rescue	Mtb hypoxia rep	TcdB inh	MazEF act	ugtP null kill	Sa RN4220 lethal
F[B-](F)(F)c1cc2cc(Br)ccc2s1	186*	·	·	-10	·	·
CCOC(=O)c1c(NC(=O)CN2C(=O)NC3(CCCCC3C)C2=O)sc(C(=O)N(C)C)c1C (configuration not stated)	-2	5	-1	4	4	0
CC(C)(C)[S@](=O)N1Cc2cc(C(=O)N3CCCCC3)nc(-c3cccc(C4=CCCC4)c3)c2[C@@H]1CCO	·	·	-1	·	·	·
Cc1cc(Cl)ccc1OC(C)C(=O)Nc1ccc(C(=O)Nc2ccccc2C(=O)O)cc1 (configuration not stated)	52*	·	1	-4	10	29
CC1CCc2c(C(=O)Nc3ccccn3)csc2C1 (configuration not stated)	265*	6	1	-12	-21	3
COc1ccc(-c2ccc([C@H]3[C@@H](CO)N4C(=O)CN(C(=O)C5CCCC5)C[C@H]34)cc2)cc1	·	·	1	·	·	·
COc1ccc2nccc(/C=C/c3ccnc4ccc(OC)cc34)c2c1	·	5	13*	-4	-6	-3
O=C(N/N=C1\C(=O)c2cccc3cccc1c23)c1ccc(O)cc1	-1	-5	0	8	1	-19
COC(=O)C(NCc1cccc(CNC(C(=O)OC)C(C)C)c1)C(C)C (configuration not stated)	·	4	·	·	6	7
O=C(NCCC(=O)N1CCCCCCC1)c1ccc(Br)cc1	70*	-5	0	-2	3	-2
CC(C)(C)OCC(O)CN1CCN(C(=O)c2ccccc2)CC1 (configuration not stated)	-1	-9	12*	-1	-7	-1
Clc1ccc(CCNc2nc3ccccc3s2)cc1	217*	-2	·	-3	27	-2
COc1ccc(CCNC(=O)c2cc3c(=O)n4ccccc4nc3n(Cc3ccco3)c2=N)cc1OC	4	39*	0	10	-1	2
CCOc1ccccc1CN1CCC(N2CCC(C(=O)NC3CC3)CC2)CC1	30*	2	1	0	4	3
Cc1ccc(N=Cc2ccc(O)cc2O)cc1F	-1	6	·	194*	-6	2
Oc1ccc(F)c2cccnc12	-1	7	0	-24	12	23
Cc1ccc(C)c2c1cc(C)c1nnc(SCC(=O)NCc3ccc4c(c3)OCO4)n12	0	3	10*	6	10	-10
Cc1ccc(NC(=S)Nc2cccc3cnccc23)cc1	-2	16	0	-2	6	3
Cc1cccc(Nc2nc(N)c([N+](=O)[O-])c(N3CCCC(C)C3)n2)c1 (configuration not stated)	166*	13	·	1	17	8
Cc1cc(Cl)ccc1NC(=O)C=NO	·	6	·	·	5	3
CN(N=Cc1cccc2cccnc12)c1ccc([N+](=O)[O-])cc1[N+](=O)[O-]	0	·	2	935*	·	·
Cc1cccc(-n2c(=O)c3ccccc3n3c(=S)[nH]nc23)c1C	0	0	12*	5	-3	3
O=C(COC(=O)C1COc2ccccc2O1)Nc1cccc(F)c1 (configuration not stated)	0	28*	-1	7	0	1
CCOc1ccc2c(c1)c(N=O)c(O)n2C	-2	11	·	3	90*	4
Nc1nnc(-c2ccc([N+](=O)[O-])o2)s1	0	6	1	-9	92*	98*
SMILES	PfHsp40 rescue	Mtb hypoxia rep	TcdB inh	MazEF act	ugtP null kill	Sa RN4220 lethal
CCCCCCCCn1ccc(=N)cc1	0	8	1	4	14	4
NC(=O)COc1ccc(C=NNC(=O)CC(=O)NCCc2ccccc2)cc1	·	3	·	·	9	5
CCc1ccc(C(=O)NC(=S)Nc2ccc(N3CCOCC3)cc2)cc1	4	·	0	-7	89*	-3
Nc1c2ccccc2nc2ccccc12	2	-1	0	0	3	1
COc1ccc(NC(=O)N(C)C[C@@H]2OCCCC[C@H](C)Oc3ccc(NC(=O)CCC(F)(F)F)cc3C(=O)N([C@H](C)CO)C[C@H]2C)cc1	·	·	-1	·	·	·
COc1ccc(C=NNc2nonc2N)c(OC)c1	·	-10	·	·	-1	0
COCCCn1c(=O)/c(=C\c2ccccc2OC(F)F)s/c1=C(/C#N)C(=O)NCCOC	0	·	1	83*	·	·

Screens deposited in PubChem BioAssay by several laboratories.
